Sampled rows, rich in hits. Any-hit rate of the full collection: about 12%.
USP17 block – inhibitors of human USP17 deubiquitinase; purified USP17, Ub-rhodamine cleavage fluorescence, 3 h; AID 1645855, 2021; actives 6.5% (n = 47,000); inhibition, % at 50 µM; Ubiquitin carboxyl-terminal hydrolase 17-like protein 5 (Homo sapiens), A8MUK1
USP30 block – inhibitors of human USP30 deubiquitinase | inhibition, % at 25 µM | Ubiquitin carboxyl-terminal hydrolase 30 (Homo sapiens), Q70CQ3 | AID 1645860, 2021 | purified USP30, Ub-rhodamine cleavage fluorescence | actives 5.3% (n = 47,000)
USP28 block – inhibitors of human USP28 deubiquitinase. Ubiquitin carboxyl-terminal hydrolase 28 (Homo sapiens), Q96RU2. purified USP28, Ub-rhodamine cleavage fluorescence, 30 min. inhibition, % at 25 µM. actives 3% (n = 47,000). AID 1645857, 2021
OTUD3 inh – inhibitors of human OTUD3 deubiquitinase. OTU domain-containing protein 3 (Homo sapiens), Q5T2D3. actives 0.7% (n = 47,000). purified OTUD3, Ub-rhodamine fluorescence, 2 h. AID 1645858, 2021. inhibition, % at 25 µM
* = called active by the depositor; . = no result given. No stated cut-off is given here; in the data, active means inhibition above about 30%; inactive means the rest.

SMILES | USP17 block | USP30 block | USP28 block | OTUD3 inh
Cn1ncc2c(=O)n(CC(=O)Nc3ccc4c(c3)OCO4)cnc21 | 19.2 | -8.9 | -8.5 | -7.3
COc1ccc(CNC(=O)C2CCCN(S(=O)(=O)Cc3ccc(Cl)cc3)C2)cc1 (stereo not drawn) | 13.8 | 47.0* | 27.1 | 14.2
Cc1cccc(NC(=O)c2cc3ccccc3c(=O)s2)c1 | 69.2* | . | . | 0.5
C=Cc1ccc(Cn2cc(S(=O)(=O)N3CCOCC3)ccc2=O)cc1 | 56.9* | -43.9 | 14.2 | 3.7
Cc1cccc(NC(=O)NCCc2cn(C)c3ncccc23)c1C | -2.5 | 1.4 | -0.1 | 2.1
O=C(Nc1cccc(C(F)(F)F)c1)c1cc2c(s1)-c1ccccc1OC2 | . | 70.2* | 25.9 | 26.7
COc1cc(C)ccc1-n1c(-c2ccc(F)cc2)cn2c3c(=O)n(C)c(=O)n(C)c3nc12 | 42.9* | 39.3* | 2.1 | 13.2
Cc1ccc(S(=O)(=O)Nc2ccc(NC(=O)CC3OC(=O)c4ccccc43)cc2)cc1[N+](=O)[O-] (stereo not drawn) | 0.4 | 13.1 | 7.2 | 15.1
COc1ccc(C(=O)COC(=O)/C=C/c2ccc(S(=O)(=O)Nc3cccc(S(N)(=O)=O)c3)cc2)cc1 | 10.2 | 21.7 | 43.4* | 4.1
COCCN1C(=O)c2ccccc2C(C(=O)NCc2ccccc2OC)C12CCCC2 (stereo not drawn) | -11.3 | -16.1 | -5.9 | -13.4
COc1ccc2c(c1)C(=O)N(CCc1ccc(S(=O)(=O)NC(=O)NC3CCCCC3)cc1)C(=O)C2(C)C | 28.3 | 46.7* | 20.0 | 10.4
CC(C)c1ccc(NC(=O)c2ccc(C3Nc4ccccc4S(=O)(=O)N3)cc2)cc1 (stereo not drawn) | 64.8* | 50.5* | 20.6 | -0.5
CCCc1noc(-c2ccnc(-n3ncc(C(=O)N4CCCCC4)c3C)c2)n1 | 9.6 | 15.8 | 12.4 | 11.3
CCOc1ccccc1NC(=O)CNc1cc(C(F)(F)F)ccc1N1CCOCC1 | 17.1 | 33.0* | 17.1 | 12.9
COc1cc2c(cc1O)CCN(C(=O)CN1CCCCC1)[C@@H]2C | -2.3 | -7.5 | -14.5 | -1.0
COc1cc(OC)cc(C(=O)Nc2ccc(O)c(-c3nc4cnccc4o3)c2)c1 | 35.2* | -0.1 | 10.7 | 0.0
Cc1ccc(C)c(Cn2nnc3c(=O)[nH]c(C4CCN(S(=O)(=O)c5ccc(S(=O)(=O)NC6CC6)cc5)CC4)nc32)c1 | 30.3* | 51.6* | 42.2* | 20.1
COc1ccc(C2c3[nH]c4ccccc4c3C[C@H]3C(=O)N(CCCN4CCOCC4)CC(=O)N23)cc1 (stereo partly drawn) | -28.0 | -90.2 | -24.0 | -27.8
CCCn1c(=O)c2cc(C(=O)Nc3ccccc3)nn2c2ccccc21 | 30.6* | 0.0 | -2.2 | 0.1
COc1cccc(CNC(=O)c2ccccc2NC(=O)c2ccc(F)cc2)c1 | 7.0 | 40.7* | -3.6 | -0.1
Cc1ccc(C)c(NC(=O)C[n+]2cc(-c3ccc(F)cc3)n3c2CCC3)c1 | 5.5 | 6.9 | 8.8 | 9.7
CC(=O)N1CC[C@@H]2[C@H]1CCCCN2Cc1c(C)nn(-c2ccccc2C)c1C | 6.9 | 0.5 | 0.2 | 5.5
Cc1ccc(C(=O)[C@H]2C(c3ccccc3OCC#N)=NO[C@]23C(=O)Nc2ccccc23)cc1 | 41.6* | 28.8 | 20.6 | 14.0
Cc1cc2nc(/C=C/c3ccccc3)n(Cc3cccc(F)c3)c2cc1C | -5.7 | 0.0 | 50.9* | 2.0
Cc1ccc(C)c(Cn2nnc3c(=O)[nH]c(C4CCN(S(=O)(=O)c5ccc(S(=O)(=O)NC6CCCC6)cc5)CC4)nc32)c1 | -7.8 | -0.7 | 20.9 | -4.4
SMILES | USP17 block | USP30 block | USP28 block | OTUD3 inh
COc1ccc(C(=O)OC(C)C(=O)NCC2CCCCC2)cc1S(=O)(=O)N1CCOCC1 (stereo not drawn) | -14.9 | -5.7 | -10.8 | -4.8
Cc1ccc(C)c(Nc2cc(C)nc3nc(-c4ccco4)nn23)c1 | 58.4* | -15.4 | 13.9 | 13.3
NC(=O)c1cccc(Nc2nc(C(F)(F)F)nc3ccccc23)c1 | 6.3 | -3.1 | 8.2 | -0.3
O=S(=O)(c1cccc(F)c1)N1CCCCC1c1nnc(-c2ccccn2)o1 (stereo not drawn) | -5.2 | -14.0 | -4.4 | -4.0
COc1ccc(OC)c(S(=O)(=O)NCC(c2ccc3c(c2)OCO3)N2CCCC2)c1 (stereo not drawn) | 4.2 | 11.8 | 13.6 | 10.9
COc1ccc(NC(=O)c2nnn(-c3ccc(F)cc3)c2C)cc1 | 48.0* | 2.3 | 18.4 | 5.1
O=C(CSc1ncnc2c1oc1ccccc12)Nc1ccc(Cl)c(Cl)c1 | 23.1 | . | . | -9.1
Cc1c(C(=O)N(c2ccccn2)C2CCCCC2)cccc1[N+](=O)[O-] | -9.1 | 9.8 | 4.0 | 8.2
Cc1ccc(COc2cc(C(=O)NCc3ccccc3C)c3ccccc3n2)cc1 | 19.7 | 43.0* | 16.0 | 24.5
c1ccc2c(Cc3nc(-c4ccncc4)no3)cccc2c1 | -21.5 | -24.4 | 85.5* | -2.0
COc1ccccc1OC(C)C(=O)NCCC1=CCCCC1 (stereo not drawn) | . | -4.5 | -9.7 | -4.0
Cc1ccc(NC(=O)c2nnn(-c3ccccc3Br)c2C)cc1C | 10.9 | 10.4 | 84.1* | 8.3
Cn1c(CCNC(=O)c2[nH]nc3c2CCc2ccccc2-3)nc2ccccc21 | 77.7* | -11.3 | 52.2* | -7.2
CN(C)C(CNC(=O)CSc1nc2cc(C(F)(F)F)ccc2n1Cc1ccccc1)c1ccccc1 (stereo not drawn) | -7.8 | 9.4 | -0.1 | -8.8
Cc1nc2c(NC(=O)NCc3ccccc3)cccn2n1 | 0.3 | -9.5 | 0.7 | -8.5
O=C(CCc1nnc2n(Cc3ccccc3)c(=O)c3ccccc3n12)NCc1cccnc1 | 18.4 | 37.6* | 8.7 | 3.5
O=C(CN1CCN(Cc2ccccc2)CC1)N1CCN(c2ccccn2)CC1 | 6.2 | 25.1 | 13.0 | 15.0
Cc1cccc(N2CCN(C(=O)COc3ccc4ccccc4c3)CC2)c1C | -8.2 | -23.3 | 6.6 | 1.9
COc1ccc(-c2cc3nc([C@H](C)NC(=O)Cc4ccccc4C)nn3cn2)cc1 | 60.8* | 26.6 | 19.6 | 46.7*
Fc1ccccc1CSc1nnc(-c2ccccn2)n1Cc1ccco1 | 0.2 | 15.1 | 31.7* | 5.0
c1ccc2c(c1)CCN(c1ncnc3c1[nH]c1ccccc13)C2 | -0.1 | -6.3 | 7.2 | -10.6
Cc1c(C(=O)NCc2ccccc2F)oc2ccc3c(c12)C(=O)CC1(CCCC1)O3 | 15.9 | 26.1 | 4.5 | 8.2
O=C(Nc1nc2c(s1)CN(C(=O)c1ccco1)CC2)C1CCCO1 (stereo not drawn) | -35.0 | -83.3 | -18.8 | -10.1
O=C(Nc1nc(-c2ccccc2)ns1)c1ccc2ncsc2c1 | 41.2* | 12.3 | 9.5 | 22.5
Cc1ccc(CNC(=O)c2cccc(N3C(=O)N4CCc5c([nH]c6ccccc56)[C@@]4(C)C3=O)c2)cc1 | 63.7* | 17.8 | 6.3 | 11.3
CCc1ccc(-n2nnc(C(=O)Nc3ccc(F)cc3)c2C)cc1 | 10.3 | 32.2* | 14.9 | 10.6
CC1(C)Cc2c(c(N3CCCC3)nc3sc4c(NCCCN5CCOCC5)ncnc4c23)CO1 | -6.4 | -12.2 | -0.3 | -4.6
CCc1nc2sc(C(C)C)nn2c1S(=O)(=O)N1CCOCC1 | -6.3 | -7.4 | -4.6 | -6.9
CCN(CC)c1ccc2nnc(CCC(=O)Nc3cccc(C)n3)n2n1 | -4.4 | -1.9 | 1.3 | -4.5

Screens deposited in PubChem by Buhrlage Lab, Dana-Farber Cancer Institute and Novartis Institutes for BioMedical Research (Cambridge, Mass).
